From PubChem BioAssay (Tox21)
Results filed as inconclusive are left out. The source made the active and inactive calls. Calls come from the whole dose curve; as a rule, active = well fitted curve in the direction sought with a large enough effect in the repeat runs; inconclusive = weak or mixed curves; inactive = no such curve, though single readings can be large; an effect the other way counts as inactive or inconclusive.

Legend:
[1] = A CellTox Green Cytotoxicity Assay to monitor cytotoxicity in HEK293 cells - 40 hour (AID 1224871); note: nearly all actives have a fitted effect of over 45% in size; note: potency is the fitted concentration of half-maximal effect
Method in brief: (§1)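 HEK293 cells premixed with CellTox Green dye were seeded at 600 cells/well and left 5 h at 37 C/5% CO2 before pin transfer of 23 nL compound in DMSO. Fluorescence from dye bound to dead-cell DNA was read during 40 h treatment.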

[2] = qHTS RealTime-Glo MT Cell Viability Assay in HEK293 cells - 16 hour (AID 1224872); note: top concentration of the series differs between compounds; nearly all actives have a fitted effect of over 50% in size
Method in brief: (§2)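 Quantitative high-throughput screen of the Tox21 10K library in HEK293: cells and RealTime-Glo reagents plated together, compound added at 5 h, luminescence monitored through 40 h at 37 C.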

[3] = qHTS RealTime-Glo MT Cell Viability Assay in HepG2 cells - 8 hour (AID 1224873); note: nearly all actives have a fitted effect of over 55% in size
Method in brief: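 HepG2 cells (600/well) mixed with RealTime-Glo MT reagent, settled 5 h at 37 C/5% CO2 before compound addition. Nonlytic NanoLuc luminescence from viable-cell prosubstrate reduction read repeatedly during 40 h treatment at 37 C.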

[4] = qHTS RealTime-Glo MT Cell Viability Assay in HEK293 cells - 40 hour (AID 1224874); conditions: RealTime-Glo luminescence; max response: stronger effect = lower value; note: nearly all actives have a fitted effect of over 50% in size
Method in brief: (§3)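 HEK293 cells mixed with RealTime-Glo reagents (NanoLuc plus cell-permeant prosubstrate) at 600 cells/well, preincubated 5 h at 37 C/5% CO2, then given 23 nL compound in DMSO. Nonlytic luminescence from viable cells was read at 0, 8, 16, 24, 32 and 40 h.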

[5] = A CellTox Green Cytotoxicity Assay to monitor cytotoxicity in HEK293 cells - 24 hour (AID 1224875); note: series mostly up to about 77 µM; nearly all actives have a fitted effect of over 45% in size
Method in brief: as §1

[6] = A CellTox Green Cytotoxicity Assay to monitor cytotoxicity in HepG2 cells - 16 hour (AID 1224876); note: nearly all actives have a fitted effect of over 45% in size
Method in brief: (§4)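 HepG2 cells were seeded together with the CellTox Green dye at 600 cells/well, left 5 h at 37 C/5% CO2, then given compounds in DMSO. Fluorescence from dye bound to dead-cell DNA was read repeatedly over 40 h of treatment at 37 C.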

[7] = qHTS RealTime-Glo MT Cell Viability Assay in HepG2 cells - 32 hour (AID 1224877); note: nearly all actives have a fitted effect of over 55% in size; note: potency is the fitted concentration of half-maximal effect
Method in brief: (§5)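 Compound treatment began 5 h after plating HepG2 cells (600/well) with NanoLuc luciferase and prosubstrate. Plates stayed at 37 C for 40 h; luminescence was captured at six time points, 0 h through 40 h.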

[8] = A CellTox Green Cytotoxicity Assay to monitor cytotoxicity in HepG2 cells - 40 hour (AID 1224879); note: nearly all actives have a fitted effect of over 40% in size
Method in brief: as §4

[9] = qHTS RealTime-Glo MT Cell Viability Assay in HEK293 cells - 0 hour (AID 1224880); note: top concentration of the series differs between compounds; nearly all actives have a fitted effect of over 45% in size
Method in brief: as §3

[10] = A CellTox Green Cytotoxicity Assay to monitor cytotoxicity in HEK293 cells - 32 hour (AID 1224881); note: nearly all actives have a fitted effect of over 40% in size
Method in brief: as §1

[11] = A CellTox Green Cytotoxicity Assay to monitor cytotoxicity in HepG2 cells - 0 hour (AID 1224882); note: nearly all actives have a fitted effect of over 35% in size
Method in brief: as §4

[12] = A CellTox Green Cytotoxicity Assay to monitor cytotoxicity in HepG2 cells - 32 hour (AID 1224883); note: nearly all actives have a fitted effect of over 50% in size
Method in brief: as §4

[13] = A CellTox Green Cytotoxicity Assay to monitor cytotoxicity in HEK293 cells - 8 hour (AID 1224884); note: nearly all actives have a fitted effect of over 35% in size
Method in brief: as §1

[14] = qHTS RealTime-Glo MT Cell Viability Assay in HepG2 cells - 16 hour (AID 1224885); note: nearly all actives have a fitted effect of over 50% in size
Method in brief: as §5

[15] = qHTS RealTime-Glo MT Cell Viability Assay in HEK293 cells - 24 hour (AID 1224886)
Method in brief: as §2

[16] = qHTS RealTime-Glo MT Cell Viability Assay in HEK293 cells - 8 hour (AID 1224887)
Method in brief: as §3

[17] = A CellTox Green Cytotoxicity Assay to monitor cytotoxicity in HEK293 cells - 16 hour (AID 1224888); note: nearly all actives have a fitted effect of over 35% in size
Method in brief: as §1

[18] = qHTS RealTime-Glo MT Cell Viability Assay in HepG2 cells - 0 hour (AID 1224889); note: nearly all actives have a fitted effect of over 50% in size
Method in brief: as §5

[19] = A CellTox Green Cytotoxicity Assay to monitor cytotoxicity in HepG2 cells - 8 hour (AID 1224890); note: nearly all actives have a fitted effect of over 45% in size
Method in brief: as §4

[20] = A CellTox Green Cytotoxicity Assay to monitor cytotoxicity in HepG2 cells - 24 hour (AID 1224878); note: nearly all actives have a fitted effect of over 45% in size
Method in brief: as §4
% is set by controls: 0 for no effect and ±100 for the full control effect.

Cc1coc2ccccc2c1=O
inactive: Potency [1] | Potency [2] | outcome [3] | max response [4] -0.146% | outcome [5] | outcome [6] | Potency [7] | Potency [8] | Potency [9] | outcome [10] | Potency [11] | Potency [12] | outcome [13] | outcome [14] | Potency [15] | Potency [16] | outcome [17]

CCCCN(CCC(=O)OCC)C(C)=O
inactive: Potency [1] | Potency [2] | outcome [3] | max response [4] 0.53% | outcome [5] | outcome [6] | Potency [7] | Potency [8] | Potency [9] | outcome [10] | Potency [11] | Potency [12] | outcome [13] | outcome [14] | Potency [15] | Potency [16] | outcome [17] | Potency [18] | outcome [19]

CC(C)C[C@@H](N)C(=O)O
inactive: cytotoxicity increase [1] -2.15% [at 15.8 µM] | activity change, negative = cytotoxicity [2] 5.2% [at 15.8 µM] | viability change, negative = cytotoxic [3] 0.12% [at 15.8 µM] | max response [4] 5.97% | activity change [5] -2.57% [at 15.8 µM] | cytotoxicity increase [6] -14.3% [at 15.8 µM] | activity change, negative = cytotoxic [7] 4.67% [at 15.8 µM] | cytotoxicity increase [8] 0.791% [at 15.8 µM] | activity change, negative = cytotoxicity [9] 5.62% [at 15.8 µM] | cytotoxicity increase [10] -1.55% [at 15.8 µM] | cytotoxicity [11] -9.4% [at 15.8 µM] | cytotoxicity increase [13] -0.255% [at 15.8 µM] | activity change, negative = cytotoxic [14] 2.37% [at 15.8 µM] | activity change, negative = cytotoxicity [15] 1.4% [at 15.8 µM] | activity change, negative = cytotoxicity [16] 7.72% [at 15.8 µM] | activity change [17] 1.15% [at 15.8 µM] | activity change, negative = cytotoxicity [18] 0.397% [at 15.8 µM] | cytotoxicity increase [19] -17.7% [at 15.8 µM]

Cc1ccnc(NS(=O)(=O)c2ccc(N)cc2)n1
inactive: Potency [1] | Potency [2] | outcome [3] | max response [4] 6.66% | outcome [5] | outcome [6] | Potency [7] | Potency [8] | Potency [9] | outcome [10] | Potency [11] | Potency [12] | outcome [13] | outcome [14] | Potency [15] | Potency [16] | outcome [17] | Potency [18] | outcome [19]

FB(F)F
inactive: Potency [1] | Potency [2] | outcome [3] | max response [4] -1.41% | outcome [5] | outcome [6] | Potency [7] | Potency [8] | Potency [9] | outcome [10] | Potency [11] | Potency [12] | outcome [13] | outcome [14] | Potency [15] | Potency [16] | outcome [17] | Potency [18] | outcome [19]

C=CCCC(=O)O
inactive: Potency [1] | Potency [2] | outcome [3] | max response [4] 7.36% | outcome [5] | outcome [6] | Potency [7] | Potency [8] | Potency [9] | outcome [10] | Potency [11] | outcome [13] | outcome [14] | Potency [15] | Potency [16] | outcome [17] | Potency [18] | outcome [19]

O=S(=O)(O)c1cccc2ccccc12
inactive: Potency [1] | Potency [2] | outcome [3] | max response [4] 14.6% | outcome [5] | outcome [6] | Potency [7] | Potency [8] | Potency [9] | outcome [10] | Potency [11] | outcome [13] | outcome [14] | Potency [15] | Potency [16] | outcome [17] | Potency [18] | outcome [19]

CCCCCCCCCCCCCCCCCCO
inactive: Potency [1] | Potency [2] | outcome [3] | max response [4] -1.19% | outcome [5] | outcome [6] | Potency [7] | Potency [8] | Potency [9] | outcome [10] | Potency [11] | Potency [12] | outcome [13] | outcome [14] | Potency [15] | Potency [16] | outcome [17] | Potency [18] | outcome [19]

CNCC(O)c1ccc(O)c(O)c1 (stereo not given)
inactive: Potency [1] | Potency [2] | outcome [3] | max response [4] 0.68% | outcome [5] | outcome [6] | Potency [7] | Potency [8] | Potency [9] | outcome [10] | Potency [11] | Potency [12] | outcome [13] | outcome [14] | Potency [15] | Potency [16] | outcome [17] | Potency [18] | outcome [19]

[K+]
inactive: Potency [1] | Potency [2] | outcome [3] | max response [4] 21.2% | outcome [5] | outcome [6] | outcome [20] | Potency [8] | outcome [10] | Potency [11] | Potency [12] | outcome [14] | Potency [15] | Potency [16] | outcome [17] | Potency [18] | outcome [19]
active: Potency [7] 49 µM

c1ccc(Cc2ccccc2)cc1
active: Potency [1] 34.7 µM
inactive: Potency [2] | outcome [3] | max response [4] -0.7% | outcome [5] | outcome [6] | Potency [7] | Potency [8] | Potency [9] | Potency [11] | Potency [12] | outcome [13] | outcome [14] | Potency [15] | Potency [16] | outcome [17] | Potency [18] | outcome [19]

CCCCOCCOC(=O)CCCCCCCCC(=O)OCCOCCCC
inactive: Potency [1] | Potency [2] | outcome [3] | max response [4] 7.25% | outcome [5] | outcome [6] | Potency [7] | Potency [8] | Potency [9] | outcome [10] | Potency [11] | Potency [12] | outcome [13] | outcome [14] | Potency [15] | Potency [16] | outcome [17] | Potency [18]
